Results filed as inconclusive are left out. Active and inactive are the calls of the source. How the source made its calls, unless noted: active means hit-call score of the fitted dose curve at least 0.9, where 1 is the maximum; inactive means score below 0.9.
Columns and labels:
[1] = BSK_3C_uPAR: BioMAP Diversity Plus: 3C Assay for Urokinase-type plasminogen activator receptor (uPAR) Biomarker Activity (AID 2282998); conditions: BioMAP 3C HUVEC, uPAR biomarker ELISA; actives raise or lower the signal
Procedure, shortened: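 Values derive from bidirectional curve fitting relative to DMSO, which served as baseline of activity. uPAR was measured by ELISA in human umbilical vein endothelial primary cultures 24 h after compound addition.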

[2] = BSK_3C_VCAM1: BioMAP Diversity Plus: 3C Assay for Vascular cell adhesion molecule 1 (VCAM1) Biomarker Activity (AID 2282999); conditions: BioMAP 3C HUVEC, VCAM1 ELISA, cytokine-stimulated; actives raise or lower the signal
Procedure, shortened: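 Endothelial cells from human umbilical vein are treated with test chemical. At 24 h, VCAM-1 is measured by ELISA, and responses in either direction are fitted relative to DMSO.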

[3] = BSK_4H_Eotaxin3: BioMAP Diversity Plus: 4H Assay for Eotaxin 3 Biomarker Activity (AID 2283000); conditions: primary human endothelial cells (HUVEC); actives raise or lower the signal
Procedure, shortened: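 HUVEC, 24 h post-dose, ELISA for Eotaxin-3/CCL26. Gain or loss of signal fitted bidirectionally vs DMSO baseline.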

[4] = molecular target: human Peroxisome Proliferator-activated Receptor alpha (PPARa), PPARA (gene 5465) (UniProt Q07869); assay: ATG_PPARa_TRANS: Attagene TRANS-FACTORIAL HepG2 Assay for human Peroxisome Proliferator-activated Receptor alpha (PPARa) (AID 2283001; active means hit-call score of the fitted dose curve at least 0.9, where 1 is the maximum)
Chain of human Peroxisome Proliferator-activated Receptor alpha (PPARa), PPARA (gene 5465) (Q07869 whole entry, looked up, the tested form may be a part): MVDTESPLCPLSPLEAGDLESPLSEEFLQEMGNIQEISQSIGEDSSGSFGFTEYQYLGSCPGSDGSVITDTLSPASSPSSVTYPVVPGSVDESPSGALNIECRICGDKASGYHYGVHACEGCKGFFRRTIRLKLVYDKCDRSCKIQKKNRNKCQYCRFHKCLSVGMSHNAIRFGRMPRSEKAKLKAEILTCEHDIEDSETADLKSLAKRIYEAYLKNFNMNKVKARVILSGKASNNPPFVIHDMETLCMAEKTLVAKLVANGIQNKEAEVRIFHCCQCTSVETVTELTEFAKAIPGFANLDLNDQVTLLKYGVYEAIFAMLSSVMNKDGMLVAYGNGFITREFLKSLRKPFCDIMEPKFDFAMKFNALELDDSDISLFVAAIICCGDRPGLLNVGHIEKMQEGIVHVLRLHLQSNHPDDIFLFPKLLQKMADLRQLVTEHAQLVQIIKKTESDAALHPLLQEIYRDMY
Procedure, shortened: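 Reporter transcripts from GAL4-UAS units in transfected HepG2 were quantified 24 h after dosing. Detection used reverse transcription, PCR, fluorescent primer extension and capillary electrophoresis, with DMSO as baseline.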

[5] = read-out: Intercellular Adhesion Molecule 1 (ICAM1), ICAM1 (gene 3383); assay: BSK_3C_ICAM1: BioMAP Diversity Plus: 3C Assay for Intercellular Adhesion Molecule 1 (ICAM1) Biomarker Activity (AID 2283003); conditions: primary human endothelial cells (HUVEC); actives raise or lower the signal
Procedure, shortened: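 Primary human umbilical vein endothelial cells in the BioMAP 3C system were exposed to chemicals for 24 h, then ICAM-1 was quantified by ELISA. Activity was fitted bidirectionally against the DMSO negative control baseline.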

[6] = molecular target: human Retinoic Acid Receptor beta (RARb), RARB (gene 5915) (UniProt P10826); assay: ATG_RARb_TRANS: Attagene TRANS-FACTORIAL HepG2 Assay for human Retinoic Acid Receptor beta (AID 2283004; active means hit-call score of the fitted dose curve at least 0.9, where 1 is the maximum)
Chain of human Retinoic Acid Receptor beta (RARb), RARB (gene 5915) (P10826 whole entry, looked up, the tested form may be a part): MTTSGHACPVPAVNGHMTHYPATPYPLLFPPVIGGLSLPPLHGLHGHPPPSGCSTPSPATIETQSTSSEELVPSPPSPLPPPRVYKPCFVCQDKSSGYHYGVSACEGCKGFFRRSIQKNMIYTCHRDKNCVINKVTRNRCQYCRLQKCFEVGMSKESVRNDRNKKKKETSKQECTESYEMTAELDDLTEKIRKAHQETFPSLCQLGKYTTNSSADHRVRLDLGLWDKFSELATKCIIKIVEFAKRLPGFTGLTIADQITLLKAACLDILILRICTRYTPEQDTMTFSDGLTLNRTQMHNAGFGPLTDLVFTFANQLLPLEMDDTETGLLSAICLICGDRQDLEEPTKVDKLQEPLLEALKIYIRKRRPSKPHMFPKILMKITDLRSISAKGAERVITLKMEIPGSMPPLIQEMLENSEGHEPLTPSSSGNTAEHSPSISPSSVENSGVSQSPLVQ
Procedure, shortened: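 HepG2 cells transiently transfected with multiplexed GAL4-UAS reporter units expressing chimeric NR–Gal4 fusions; 24 h compound exposure. Reporter mRNA quantified by RT-PCR, 6-FAM labelling, HpaI digestion and capillary electrophoresis; gain-of-signal fitted against DMSO baseline.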

[7] = molecular target: Retinoic acid receptor alpha (Homo sapiens) (UniProt P10276); assay: ATG_RARa_TRANS: Attagene TRANS-FACTORIAL HepG2 Assay for human Retinoic Acid Receptor alpha (RARa) (AID 2283005; active means hit-call score of the fitted dose curve at least 0.9, where 1 is the maximum;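 on AC50: potency for increased reporter signal meaning RARa activation over DMSO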)
Chain of Retinoic acid receptor alpha (Homo sapiens) (P10276 whole entry, looked up, the tested form may be a part): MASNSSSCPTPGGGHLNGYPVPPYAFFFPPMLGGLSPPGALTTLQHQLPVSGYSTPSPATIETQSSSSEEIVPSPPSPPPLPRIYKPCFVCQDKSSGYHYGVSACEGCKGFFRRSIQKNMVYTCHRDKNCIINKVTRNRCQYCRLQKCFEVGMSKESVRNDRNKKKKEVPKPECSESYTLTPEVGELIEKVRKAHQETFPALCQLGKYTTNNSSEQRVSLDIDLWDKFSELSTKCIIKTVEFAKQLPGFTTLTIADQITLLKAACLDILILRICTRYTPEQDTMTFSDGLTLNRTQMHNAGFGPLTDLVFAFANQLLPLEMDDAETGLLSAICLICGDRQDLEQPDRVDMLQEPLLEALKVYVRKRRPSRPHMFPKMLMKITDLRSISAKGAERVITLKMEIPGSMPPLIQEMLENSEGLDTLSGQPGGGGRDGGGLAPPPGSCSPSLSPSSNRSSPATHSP
Procedure, shortened: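 Reporter transcripts, measured by RT-PCR with fluorescent labeling and capillary electrophoresis after 24 h dosing, reflect activity of an exogenous human RARa–GAL4 fusion in transiently transfected HepG2. Fitted for increase relative to DMSO.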

[8] = BSK_3C_Proliferation: Cell Proliferation Assessment in the BioMAP Diversity Plus: 3C Assay (AID 2283006); conditions: primary human endothelial cells (HUVEC);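 on AC50: potency may reflect either rise or fall in cell number versus DMSO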
Procedure, shortened: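 Human umbilical vein endothelial cells were grown sub-confluent and exposed to chemical for 48 h, then fixed with 10% TCA and stained with 0.1% sulforhodamine B; absorbance at 560 nm gave relative cell number, fitted bidirectionally against DMSO baseline.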

[9] = molecular target: Peroxisome proliferator-activated receptor gamma (Homo sapiens) (UniProt P37231); assay: ATG_PPARg_TRANS: Attagene TRANS-FACTORIAL HepG2 Assay for human Peroxisome Proliferator-activated Receptor-gamma (PPARg) (AID 2283007; active means hit-call score of the fitted dose curve at least 0.9, where 1 is the maximum)
Chain of Peroxisome proliferator-activated receptor gamma (Homo sapiens) (P37231 whole entry, looked up, the tested form may be a part): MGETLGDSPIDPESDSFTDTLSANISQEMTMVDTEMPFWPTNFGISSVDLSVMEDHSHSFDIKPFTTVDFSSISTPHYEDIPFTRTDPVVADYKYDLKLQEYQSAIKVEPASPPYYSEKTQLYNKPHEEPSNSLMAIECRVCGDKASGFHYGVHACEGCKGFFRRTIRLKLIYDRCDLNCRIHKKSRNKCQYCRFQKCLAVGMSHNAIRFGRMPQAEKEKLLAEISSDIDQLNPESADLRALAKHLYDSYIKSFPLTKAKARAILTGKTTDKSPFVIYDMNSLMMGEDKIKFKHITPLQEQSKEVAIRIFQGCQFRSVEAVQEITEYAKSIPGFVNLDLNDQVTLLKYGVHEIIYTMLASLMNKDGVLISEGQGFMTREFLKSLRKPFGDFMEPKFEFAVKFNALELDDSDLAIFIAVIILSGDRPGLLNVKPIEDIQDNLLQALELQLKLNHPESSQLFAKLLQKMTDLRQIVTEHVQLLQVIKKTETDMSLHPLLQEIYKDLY
Procedure, shortened: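 HepG2 cells transiently transfected with multiplexed GAL4-UAS reporter units and exogenous chimeric NR-Gal4 proteins; reporter mRNA quantified after 24 h compound exposure by RT-PCR, fluorescent labelling, HpaI digestion and capillary electrophoresis; gain-of-signal fitted versus DMSO baseline.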

[10] = molecular target: Nuclear receptor subfamily 1 group I member 2 (Homo sapiens) (UniProt O75469); assay: ATG_PXR_TRANS: Attagene TRANS-FACTORIAL HepG2 Assay for human Pregnane X Receptor (PXR) (AID 2283008; active means hit-call score of the fitted dose curve at least 0.9, where 1 is the maximum)
Chain of Nuclear receptor subfamily 1 group I member 2 (Homo sapiens) (O75469 whole entry, looked up, the tested form may be a part): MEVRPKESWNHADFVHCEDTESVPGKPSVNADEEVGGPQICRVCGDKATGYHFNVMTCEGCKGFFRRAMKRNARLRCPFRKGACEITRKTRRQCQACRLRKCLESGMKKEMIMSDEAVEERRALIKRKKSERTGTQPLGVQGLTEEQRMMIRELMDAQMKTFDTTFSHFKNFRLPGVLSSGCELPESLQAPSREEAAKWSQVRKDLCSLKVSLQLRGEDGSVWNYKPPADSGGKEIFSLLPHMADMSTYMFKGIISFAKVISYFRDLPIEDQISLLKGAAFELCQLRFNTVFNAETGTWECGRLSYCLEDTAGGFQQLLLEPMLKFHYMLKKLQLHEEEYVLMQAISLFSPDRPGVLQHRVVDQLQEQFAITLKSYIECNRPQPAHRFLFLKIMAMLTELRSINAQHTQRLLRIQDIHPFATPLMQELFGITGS
Procedure, shortened: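 HepG2 cells transiently transfected with multiple reporter units, here a PXR-GAL4 chimera driving a GAL4-UAS reporter; 24 h compound exposure. Reporter mRNA measured by RT-PCR, FAM labelling and capillary electrophoresis; gain of signal fitted against DMSO baseline.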

[11] = molecular target: human RAR-related Orphan Receptor beta (RORb), RORB (gene 6096) (UniProt Q92753); assay: ATG_RORb_TRANS: Attagene TRANS-FACTORIAL HepG2 Assay for human RAR-related Orphan Receptor beta (RORb) (AID 2283010; active means hit-call score of the fitted dose curve at least 0.9, where 1 is the maximum)
Chain of human RAR-related Orphan Receptor beta (RORb), RORB (gene 6096) (Q92753 whole entry, looked up, the tested form may be a part): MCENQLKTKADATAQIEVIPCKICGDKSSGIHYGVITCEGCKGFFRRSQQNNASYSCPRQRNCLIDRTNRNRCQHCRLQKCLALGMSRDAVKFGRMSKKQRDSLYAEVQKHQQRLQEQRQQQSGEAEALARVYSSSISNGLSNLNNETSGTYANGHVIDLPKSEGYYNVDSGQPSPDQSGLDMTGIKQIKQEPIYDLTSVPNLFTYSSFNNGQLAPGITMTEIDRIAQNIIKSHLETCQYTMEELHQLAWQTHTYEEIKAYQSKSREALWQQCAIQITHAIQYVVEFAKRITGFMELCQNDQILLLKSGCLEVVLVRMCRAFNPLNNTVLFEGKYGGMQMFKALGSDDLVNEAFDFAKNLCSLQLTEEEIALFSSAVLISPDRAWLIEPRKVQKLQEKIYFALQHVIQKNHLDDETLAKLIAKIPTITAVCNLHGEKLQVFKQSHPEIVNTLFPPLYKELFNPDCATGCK
Procedure, shortened: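 HepG2 cells were transiently transfected with multiplexed GAL4-UAS reporter units expressing chimeric nuclear receptor–GAL4 proteins, then dosed for 24 h. Reporter mRNA was quantified by RT-PCR with fluorescent labelling and capillary electrophoresis; gain of signal was fitted relative to DMSO.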

[12] = molecular target: Retinoic acid receptor RXR-alpha (Homo sapiens) (UniProt P19793); assay: ATG_RXRa_TRANS: Attagene TRANS-FACTORIAL HepG2 Assay for human Retinoid X Receptor alpha (RXRa) (AID 2283012; active means hit-call score of the fitted dose curve at least 0.9, where 1 is the maximum)
Chain of Retinoic acid receptor RXR-alpha (Homo sapiens) (P19793 whole entry, looked up, the tested form may be a part): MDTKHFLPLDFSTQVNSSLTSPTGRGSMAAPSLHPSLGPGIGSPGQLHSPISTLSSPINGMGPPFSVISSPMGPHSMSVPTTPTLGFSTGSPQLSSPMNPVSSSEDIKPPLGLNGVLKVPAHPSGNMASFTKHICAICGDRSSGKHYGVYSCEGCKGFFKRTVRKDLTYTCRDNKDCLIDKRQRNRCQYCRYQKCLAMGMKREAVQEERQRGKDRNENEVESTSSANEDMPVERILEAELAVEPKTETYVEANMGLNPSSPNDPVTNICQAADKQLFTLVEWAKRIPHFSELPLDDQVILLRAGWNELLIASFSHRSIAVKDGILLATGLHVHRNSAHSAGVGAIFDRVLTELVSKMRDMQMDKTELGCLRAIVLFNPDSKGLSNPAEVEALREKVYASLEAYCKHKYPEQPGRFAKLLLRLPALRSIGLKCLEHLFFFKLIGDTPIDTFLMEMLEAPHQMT
Procedure, shortened: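 HepG2 cells transiently transfected with multiplexed GAL4-UAS reporter units and chimeric NR-GAL4 fusions, dosed 24 h. Reporter mRNA measured by RT-PCR, FAM labelling, HpaI digestion and capillary electrophoresis; gain-of-signal fitted relative to DMSO baseline.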

[13] = molecular target: human Retinoid X Receptor beta (RXRb), RXRB (gene 6257) (UniProt P28702); assay: ATG_RXRb_TRANS: Attagene TRANS-FACTORIAL HepG2 Assay for human Retinoid X Receptor beta (RXRb) (AID 2283013; active means hit-call score of the fitted dose curve at least 0.9, where 1 is the maximum)
Chain of human Retinoid X Receptor beta (RXRb), RXRB (gene 6257) (P28702 whole entry, looked up, the tested form may be a part): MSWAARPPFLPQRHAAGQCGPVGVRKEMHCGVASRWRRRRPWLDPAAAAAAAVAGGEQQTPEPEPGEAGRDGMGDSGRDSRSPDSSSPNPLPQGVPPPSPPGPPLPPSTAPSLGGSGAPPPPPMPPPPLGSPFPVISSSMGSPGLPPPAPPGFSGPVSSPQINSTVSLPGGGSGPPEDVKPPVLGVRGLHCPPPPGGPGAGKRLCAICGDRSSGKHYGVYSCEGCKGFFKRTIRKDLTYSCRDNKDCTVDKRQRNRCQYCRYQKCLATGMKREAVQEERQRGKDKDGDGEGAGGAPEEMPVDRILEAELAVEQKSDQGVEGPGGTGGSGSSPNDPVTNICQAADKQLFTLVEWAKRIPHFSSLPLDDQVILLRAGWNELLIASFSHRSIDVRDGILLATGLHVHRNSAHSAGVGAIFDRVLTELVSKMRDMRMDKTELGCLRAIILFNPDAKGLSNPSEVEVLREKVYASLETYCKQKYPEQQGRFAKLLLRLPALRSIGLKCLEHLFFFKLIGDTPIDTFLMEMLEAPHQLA
Procedure, shortened: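 HepG2 cells transiently transfected with multiplexed reporter units driven by GAL4-UAS and exogenous chimeric NR-Gal4 proteins; treated 24 h. Reporter mRNA measured by RT-PCR, 6-FAM labelling and capillary electrophoresis; gain-of-signal fitted versus DMSO baseline.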

[14] = molecular target: human Thyroid Receptor alpha (THRa1), THRA (gene 7067) (UniProt P10827); assay: ATG_THRa1_TRANS: Attagene TRANS-FACTORIAL HepG2 Assay for human Thyroid Receptor alpha (THRa1) (AID 2283014; active means hit-call score of the fitted dose curve at least 0.9, where 1 is the maximum)
Chain of human Thyroid Receptor alpha (THRa1), THRA (gene 7067) (P10827 whole entry, looked up, the tested form may be a part): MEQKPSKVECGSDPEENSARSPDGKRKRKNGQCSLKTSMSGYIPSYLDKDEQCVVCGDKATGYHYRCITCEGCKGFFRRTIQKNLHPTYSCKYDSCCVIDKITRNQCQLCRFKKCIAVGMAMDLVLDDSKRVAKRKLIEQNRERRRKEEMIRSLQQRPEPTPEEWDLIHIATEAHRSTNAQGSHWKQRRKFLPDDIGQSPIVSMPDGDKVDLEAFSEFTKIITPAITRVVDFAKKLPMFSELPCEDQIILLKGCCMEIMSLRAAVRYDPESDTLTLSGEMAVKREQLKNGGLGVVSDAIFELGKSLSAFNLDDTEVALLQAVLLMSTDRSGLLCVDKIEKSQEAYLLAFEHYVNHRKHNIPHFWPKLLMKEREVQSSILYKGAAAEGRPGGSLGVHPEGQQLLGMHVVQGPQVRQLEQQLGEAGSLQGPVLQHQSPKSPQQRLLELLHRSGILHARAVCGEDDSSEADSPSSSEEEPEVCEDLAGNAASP
Procedure, shortened: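 HepG2 cells transiently transfected with multiplexed GAL4-UAS reporter units for exogenous chimeric THRa1-Gal4; reporter mRNA measured 24 h after dosing by RT-PCR, 6-FAM labelling, HpaI digestion and capillary electrophoresis. Gain-of-signal fitted versus DMSO baseline.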

[15] = read-out: E-selectin (Homo sapiens) (UniProt P16581); assay: BSK_3C_Eselectin: BioMAP Diversity Plus: 3C Assay for Eselectin Biomarker Activity (AID 2283015); conditions: primary human endothelial cells (HUVEC); actives raise or lower the signal
Procedure, shortened: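 Primary human umbilical vein endothelial cells (3C system) were dosed with chemical and cell-surface E-selectin measured by ELISA 24 h later. Bidirectional curve fitting used DMSO as negative control and baseline.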

[16] = read-out: Interleukin-1 alpha (IL1a), IL1A (gene 3552); assay: BSK_BE3C_IL1a: BioMAP Diversity Plus: BE3C Assay for Interleukin-1 alpha (IL1a) Biomarker Activity (AID 2283016); conditions: primary human bronchial epithelial cells; actives raise or lower the signal
Procedure, shortened: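 Human primary bronchial epithelial cells (BE3C system) were dosed with compound and IL-1a measured by ELISA 24 h later. Activity was fitted bidirectionally against DMSO baseline; cytotoxicity was tracked in parallel cultures by SRB total-protein staining.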

[17] = read-out: Monocyte Chemoattractant Protein-1 (MCP1), CCL2 (gene 6347); assay: BSK_3C_MCP1: BioMAP Diversity Plus: 3C Assay for Monocyte Chemoattractant Protein-1 (MCP1) Biomarker Activity (AID 2283017); conditions: primary human endothelial cells (HUVEC); actives raise or lower the signal
Procedure, shortened: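 Primary human umbilical vein endothelial cells (3C system) were exposed to test chemical for 24 h, after which MCP-1 was quantified by ELISA. Activity was fitted bidirectionally against DMSO as negative control and baseline.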

[18] = read-out: Monocyte Chemoattractant Protein-1 (MCP1), CCL2 (gene 6347); assay: BSK_4H_MCP1: BioMAP Diversity Plus: 4H Assay for Monocyte Chemoattractant Protein-1 (MCP1) Biomarker Activity (AID 2283018); conditions: primary human endothelial cells (HUVEC); actives raise or lower the signal
Procedure, shortened: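 Human umbilical vein endothelial cells (4H system) dosed with chemical; MCP-1 measured by ELISA 24 h after dosing. Bidirectional curve fitting against DMSO negative control as baseline; parallel SRB total-protein staining tracks overt cytotoxicity.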

[19] = molecular target: human Retinoic Acid Receptor gamma (RARg), RARG (gene 5916) (UniProt P13631); assay: ATG_RARg_TRANS: Attagene TRANS-FACTORIAL HepG2 Assay for human Retinoic Acid Receptor gamma (RARg) (AID 2283009; active means hit-call score of the fitted dose curve at least 0.9, where 1 is the maximum)
Procedure, shortened: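 HepG2 cells transiently transfected with multiplexed reporter units expressing chimeric RARg-GAL4 and GAL4-UAS-driven reporters; 24 h compound exposure. Reporter mRNA quantified by RT-PCR with fluorescent labelling and capillary electrophoresis; gain-of-signal fitted relative to DMSO baseline.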

Measured: AC50

Chain of E-selectin (Homo sapiens) (P16581 whole entry, looked up): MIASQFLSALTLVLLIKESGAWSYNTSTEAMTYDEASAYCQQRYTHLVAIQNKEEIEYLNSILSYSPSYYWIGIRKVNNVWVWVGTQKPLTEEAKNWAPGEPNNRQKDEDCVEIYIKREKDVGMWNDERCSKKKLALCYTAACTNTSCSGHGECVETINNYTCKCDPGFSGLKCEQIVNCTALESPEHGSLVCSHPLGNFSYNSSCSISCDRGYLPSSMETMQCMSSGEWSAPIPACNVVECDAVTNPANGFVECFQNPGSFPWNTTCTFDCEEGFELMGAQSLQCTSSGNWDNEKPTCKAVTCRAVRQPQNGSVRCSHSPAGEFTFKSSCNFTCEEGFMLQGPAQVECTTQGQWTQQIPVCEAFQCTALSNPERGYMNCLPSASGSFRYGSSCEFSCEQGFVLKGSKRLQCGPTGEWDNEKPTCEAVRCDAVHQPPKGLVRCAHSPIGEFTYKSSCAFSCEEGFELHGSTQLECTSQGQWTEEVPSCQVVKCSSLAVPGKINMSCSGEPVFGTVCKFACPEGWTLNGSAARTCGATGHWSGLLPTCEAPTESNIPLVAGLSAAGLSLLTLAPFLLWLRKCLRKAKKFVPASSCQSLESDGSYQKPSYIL

Cc1cc(C)nc(Nc2ccccc2)n1
not listed: [19]
inactive: all other assays above

CCCCC(C#N)(Cn1cncn1)c1ccc(Cl)cc1 (stereo unspecified)
active: [7] 19.7 µM
not listed: [11] | [12] | [14]
inactive: all other assays above

Cc1cnc(C2=NC(C)(C(C)C)C(=O)N2)c(C(=O)O)c1 (stereo unspecified)
active: [10] 50 µM
not listed: [6]
inactive: all other assays above

O=C1C2CC=CCC2C(=O)N1SC(Cl)(Cl)Cl (stereo unspecified)
active: [2] 26.6 µM | [8] 32.4 µM | [16] 11.2 µM
not listed: [6] | [19]
inactive: all other assays above

Cc1ccc(N=CN(C)C=Nc2ccc(C)cc2C)c(C)c1
inactive: [4] | [6] | [10]
active: [1] 37.6 µM | [2] 16.4 µM | [3] 38.6 µM | [5] 30.3 µM | [8] 15.3 µM | [15] 33 µM | [16] 35.1 µM | [17] 36 µM | [18] 31.4 µM

Reference: PubChem BioAssay (EPA / NIEHS)
